Results on 22 compounds are retold here after PubChem BioAssay (NCATS).

Assay [1] is described as follows: qHTS Screen of the MIPE 4.0 Collection Against Ewings Sarcoma (TC32) (AID 1259256). Further: nearly all actives have a fitted effect of over 45% in size. Further: potency means the concentration at half of the fitted maximal effect. The procedure, abridged: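 CellTiter-Glo luminescence after 48 h compound exposure (titration) gave viability; percent activity used DMSO-treated cells as no inhibition and medium-only wells as full inhibition. Cells grown in RPMI/5% FBS, dosed 4 h post-seeding.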
In general terms: Quantitative high-throughput screening tests each substance at several concentrations.

Assay [2] is described as follows: Identifying Small Molecule Inhibitors of Pancreatic Cancer Stem Cells (SN12C, Spheroid) (AID 1259360). Further: potency means the concentration at half of the fitted maximal effect. Particulars: Potency: SN12C spheroid viability. Summed up:
(§1)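 Pre-formed 14-day tumor spheroids or adherent cells dosed and incubated 48 h, 37C, 5% CO2. Viability assessed by CellTiter-Glo.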

Assay [3] is described as follows: P-glycoprotein substrates identified in KB-8-5-11 adenocarcinoma cell line, qHTS therapeutic library screen (AID 1346987). Further: nearly all actives have a fitted effect of over 65% in size. Further: potency means the concentration at half of the fitted maximal effect. The procedure, abridged: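 P-gp-mediated resistance screen: KB-8-5-11 cells treated 72 h with compounds in dose-response. CellTiter-Glo viability.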
Assay [4] can be described thus: NS1 protein of Zika virus - qHTS assay to identify small molecule inhibitors in human HEK 293 cells (AID 1347053). Further: nearly all actives have a fitted effect of over 55% in size. Further: potency means the concentration at half of the fitted maximal effect. Summed up: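 Following 20 h seeding, HEK 293 cells took compound, then 1 h later ZIKV MR766 (MOI = 0.5). Incubation ran 24 h at 37 C before TR-FRET detection of NS1; a drop in signal indicates inhibition.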
Assay [5] can be described thus: qHTS of pediatric cancer cell lines to identify multiple opportunities for drug repurposing: Primary screen for TC32 cells (AID 1347089). Further: nearly all actives have a fitted effect of over 60% in size. Further: potency means the concentration at half of the fitted maximal effect. The procedure, abridged: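 Luminescent CellTiter-Glo read-out of metabolically active TC32 cells after 48 h compound exposure. Primary: MIPE 11-point, 0.78 nM–46 µM; NPC 8-point, 0.59 nM–46 µM. Confirmatory: 11-point dilutions.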

A short description of assay [6]: Identifying Small Molecule Inhibitors of Pancreatic Cancer Stem Cells (SN12C, Adherent) (AID 1259358).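 Further: cell survival measured after 48 h of compound exposure.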 Further: potency means the concentration at half of the fitted maximal effect. The procedure, abridged:
(§2)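 Cytotoxicity read by CellTiter-Glo luminescence after 48 h compound exposure at 37C; percent activity scaled between DMSO-treated cells and cell-free wells. Spheroid formats used cells pre-formed 14 days in stem cell media on hydrogel.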

Assay [7] in a line: Natriuretic polypeptide receptor (hNpr1) antagonism - Pilot counterscreen GloSensor control cell line (AID 1347045; calls by dose curve; further: series mostly up to about 38 µM; on the % scale 0 is the no-effect control and ±100 the full control effect). The procedure, abridged:
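This counterscreen uses HEK293 cells expressing the GIP/pGS-40F cGMP biosensor. Compound-treated cells are challenged with 50 uM sodium nitroprusside, and the luciferase signal is compared before and after stimulation.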

Assay [8] concerns the target Atrial natriuretic peptide receptor 1 (Homo sapiens) (UniProt P16066). Put plainly: Natriuretic polypeptide receptor (hNpr1) antagonism - Pilot screen (AID 1347049; calls by dose curve;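 further: agonist-evoked cGMP luminescence read 20 min after hNppA addition; series mostly up to about 58 µM; on the % scale 0 is the no-effect control and ±100 the full control effect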). Summed up: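 Readout is cGMP-driven firefly luciferase luminescence in HEK293 cells carrying hNpr1 and a PDE5-domain GloSensor, read before and 20 min after 0.1 nM hNppA stimulation. Cells had 2% substrate reagent for 2 h and test compound for 30 min.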

For assay [9], the target named is Atrial natriuretic peptide receptor 2 (Homo sapiens) (UniProt P20594). Put plainly: Natriuretic polypeptide receptor (hNpr2) antagonism - Pilot subtype selectivity assay (AID 1347050; calls by dose curve; further: on the % scale 0 is the no-effect control and ±100 the full control effect). Summed up: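 Pilot selectivity screen against hNpr2: HEK293 cGMP-sensor cells are treated with LOPAC1280 compounds, then with hNppC peptide at 1 nM final. The cGMP-driven luminescence change over 20 min at room temperature is the read-out.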
Sequence of Atrial natriuretic peptide receptor 2 (Homo sapiens) (P20594 whole entry, looked up): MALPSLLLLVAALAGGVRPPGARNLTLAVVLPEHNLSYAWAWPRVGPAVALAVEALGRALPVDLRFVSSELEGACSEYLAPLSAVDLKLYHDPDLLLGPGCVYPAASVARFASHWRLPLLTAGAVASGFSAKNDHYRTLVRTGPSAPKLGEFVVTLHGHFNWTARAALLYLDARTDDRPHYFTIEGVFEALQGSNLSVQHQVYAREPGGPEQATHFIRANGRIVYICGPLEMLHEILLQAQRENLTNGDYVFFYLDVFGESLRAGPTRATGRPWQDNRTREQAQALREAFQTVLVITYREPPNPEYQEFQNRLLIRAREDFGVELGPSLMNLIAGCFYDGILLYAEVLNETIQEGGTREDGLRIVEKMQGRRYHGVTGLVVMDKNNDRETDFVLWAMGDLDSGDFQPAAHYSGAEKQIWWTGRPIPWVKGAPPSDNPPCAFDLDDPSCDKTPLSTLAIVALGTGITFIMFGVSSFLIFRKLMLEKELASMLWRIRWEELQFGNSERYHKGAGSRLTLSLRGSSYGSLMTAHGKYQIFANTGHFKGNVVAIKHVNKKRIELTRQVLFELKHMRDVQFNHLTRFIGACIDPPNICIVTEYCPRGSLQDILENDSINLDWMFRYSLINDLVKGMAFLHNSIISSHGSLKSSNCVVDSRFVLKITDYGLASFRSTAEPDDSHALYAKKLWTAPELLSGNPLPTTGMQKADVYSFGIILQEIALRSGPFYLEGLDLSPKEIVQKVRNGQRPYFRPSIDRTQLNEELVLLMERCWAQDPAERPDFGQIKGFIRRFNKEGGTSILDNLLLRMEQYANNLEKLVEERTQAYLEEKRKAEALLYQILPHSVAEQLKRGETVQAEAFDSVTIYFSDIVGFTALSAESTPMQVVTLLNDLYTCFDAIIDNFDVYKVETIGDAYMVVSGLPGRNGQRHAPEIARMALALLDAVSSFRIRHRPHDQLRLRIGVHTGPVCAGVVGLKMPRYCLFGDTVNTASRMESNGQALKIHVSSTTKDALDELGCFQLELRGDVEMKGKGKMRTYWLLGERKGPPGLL

The target of assay [10] is T1, Tyrosine-protein phosphatase non-receptor type substrate 1 (Homo sapiens) + Leukocyte surface antigen CD47 (Homo sapiens) (UniProt P78324+Q08722). Put plainly: CD47-SIRPalpha protein protein interaction - HTRF assay qHTS validation (AID 1347058; active means well fitted curve in the direction sought with a large enough effect in the signal ratio, not every such curve was filed as active; the % refers to the signal ratio;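 further: recombinant soluble extracellular CD47 with His tag and biotinylated SIRPalpha domains; series mostly up to about 38 µM; 0% is about no effect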). The procedure, abridged: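 TR-FRET read (Ch1/Ch2 ratio) of soluble extracellular CD47 and Avi-biotinylated SIRPalpha domains in PBS pH 7.4 with 0.05% IGEPAL; 7-point compound titration. Sequential 30 min room-temperature steps; non-biotinylated SIRPalpha as control inhibitor.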
T1 sequence (P78324 whole entry, looked up, the tested form may be a part): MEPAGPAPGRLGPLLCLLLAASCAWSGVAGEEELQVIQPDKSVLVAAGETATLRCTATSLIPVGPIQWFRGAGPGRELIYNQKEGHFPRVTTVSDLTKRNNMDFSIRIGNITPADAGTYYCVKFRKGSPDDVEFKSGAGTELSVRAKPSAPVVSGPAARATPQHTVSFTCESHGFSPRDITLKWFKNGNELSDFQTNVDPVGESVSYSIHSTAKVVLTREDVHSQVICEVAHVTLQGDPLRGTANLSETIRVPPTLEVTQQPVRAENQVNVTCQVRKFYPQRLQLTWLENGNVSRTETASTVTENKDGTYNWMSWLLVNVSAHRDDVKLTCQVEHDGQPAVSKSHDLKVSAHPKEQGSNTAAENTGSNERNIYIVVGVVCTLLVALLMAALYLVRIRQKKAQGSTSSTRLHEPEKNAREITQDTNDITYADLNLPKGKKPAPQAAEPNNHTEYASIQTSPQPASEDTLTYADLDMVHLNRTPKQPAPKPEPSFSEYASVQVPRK
T1 sequence (Q08722 whole entry, looked up, the tested form may be a part): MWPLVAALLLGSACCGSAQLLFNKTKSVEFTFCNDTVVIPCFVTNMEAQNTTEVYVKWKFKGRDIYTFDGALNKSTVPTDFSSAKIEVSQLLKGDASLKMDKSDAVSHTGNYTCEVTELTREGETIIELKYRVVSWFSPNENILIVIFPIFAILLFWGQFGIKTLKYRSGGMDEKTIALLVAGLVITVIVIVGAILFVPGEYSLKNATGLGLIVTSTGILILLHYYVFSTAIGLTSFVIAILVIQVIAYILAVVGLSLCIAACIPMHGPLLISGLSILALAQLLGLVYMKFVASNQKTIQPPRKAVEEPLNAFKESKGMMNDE
In general terms: Time-resolved FRET reads energy transfer from a long-lived donor to a nearby acceptor.

The target in assay [11] is T1, Tyrosine-protein phosphatase non-receptor type substrate 1 (Homo sapiens) + Leukocyte surface antigen CD47 (Homo sapiens). Put plainly: CD47-SIRPalpha protein protein interaction - Alpha assay qHTS validation (AID 1347059).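 Further: bead proximity luminescence from CD47 binding SIRPalpha after compound preincubation with SIRPalpha; on the % scale 0 is the no-effect control and ±100 the full control effect.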 Summed up:
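Binding is measured by AlphaScreen proximity: Ni-NTA acceptor beads capture His-CD47, streptavidin donor beads capture biotin-SIRPalpha. Each of three additions (SIRPalpha with compound, CD47, beads) incubates 30 min at room temperature protected from light.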

Assay [12] deals with Parathyroid hormone/parathyroid hormone-related peptide receptor (Homo sapiens) (UniProt Q03431). Put plainly: qHTS for PTHR1 Agonists: Optimization Screen against the NCGC LOPAC library (AID 1347079).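 Further: GloSensor cAMP luminescence in HEK-293 GP2 cells expressing human PTHR1 with IBMX; 0% is about no effect.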 The procedure, abridged: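 Compounds were tested across a qHTS titration. PTHR1-expressing GP2 cells report cAMP rises via GloSensor luminescence after 1 hr compound exposure at 37C with IBMX present.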
Sequence of Parathyroid hormone/parathyroid hormone-related peptide receptor (Homo sapiens) (Q03431 whole entry, looked up): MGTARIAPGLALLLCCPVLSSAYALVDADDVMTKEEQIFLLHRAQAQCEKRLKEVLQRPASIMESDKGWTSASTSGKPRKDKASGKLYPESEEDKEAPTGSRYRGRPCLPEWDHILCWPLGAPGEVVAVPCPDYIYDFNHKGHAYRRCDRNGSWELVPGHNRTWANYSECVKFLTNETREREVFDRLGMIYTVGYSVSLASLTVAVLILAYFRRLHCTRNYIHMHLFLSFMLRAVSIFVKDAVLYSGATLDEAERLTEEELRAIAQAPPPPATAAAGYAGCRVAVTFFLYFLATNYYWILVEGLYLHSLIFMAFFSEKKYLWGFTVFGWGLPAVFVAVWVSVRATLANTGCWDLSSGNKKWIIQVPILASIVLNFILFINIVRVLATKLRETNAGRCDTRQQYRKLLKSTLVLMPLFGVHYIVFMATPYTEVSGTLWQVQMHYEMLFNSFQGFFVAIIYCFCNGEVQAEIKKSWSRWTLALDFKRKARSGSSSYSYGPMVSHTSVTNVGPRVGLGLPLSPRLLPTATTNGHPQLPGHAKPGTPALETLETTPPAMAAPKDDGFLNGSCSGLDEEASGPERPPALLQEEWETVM

A short description of assay [13]: Identifying Small Molecule Inhibitors of Pancreatic Cancer Stem Cells (A278, Adherent) (AID 1259361). Further: nearly all actives have a fitted effect of over 35% in size. The procedure, abridged:
as §2

In assay [14] the target is T1, Tyrosine-protein phosphatase non-receptor type substrate 1 (Homo sapiens) + Leukocyte surface antigen CD47 (Homo sapiens). The experiment in a line: CD47-SIRPalpha protein protein interaction - LANCE assay qHTS validation (AID 1347057; active means well fitted curve in the direction sought with a large enough effect in the signal ratio, with a control signal flat, not every such curve was filed as active; the % refers to the signal ratio; further: series mostly up to about 38 µM; 0% is about no effect). The procedure, abridged:
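First, His-tagged CD47 and Eu-labelled anti-His antibody met the compound for 30 min; next, site-specifically biotinylated SIRPalpha was added for 30 min; finally streptavidin-APC was added before reading the TR-FRET ratio.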

A short description of assay [15]: P-glycoprotein substrates identified in KB-3-1 adenocarcinoma cell line, qHTS therapeutic library screen (AID 1346986). Further: nearly all actives have a fitted effect of over 60% in size. The procedure, abridged:
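Counter-screen: cherry-picked hits retested in the KB pair and in HEK-293 pcDNA/MDR-19 cells ± tariquidar. Primary screen used 72 h CellTiter-Glo viability in KB-3-1 and KB-8-5-11.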

Assay [16] can be described thus: Identifying Small Molecule Inhibitors of Pancreatic Cancer Stem Cells (A2780, Spheroid) (AID 1259357).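 Further: compound exposure lasted 48 h before the ATP luminescence read; 100% = DMSO treated cells and 0% = wells without cells.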 Particulars: Potency: A2780 spheroid viability. The procedure, abridged: as §1
The nature of assay [17]: qHTS assay to identify small molecule inhibitors of chordoma cells - UCH-1 (AID 1259355). Further: on the % scale 0 is the no-effect control and ±100 the full control effect; nearly all actives have a fitted effect of over 55% in size. The procedure, abridged:
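Seed 800 cells per well; incubate overnight at 37 C, 5% CO2. Add test compounds (15 concentrations), then the auranofin–topoisomerase-agent combination. Incubate 48hr, add CellTiter-Glo, wait 30min, read luminescence.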

The nature of assay [18]: qHTS assay to identify small molecule inhibitors of chordoma cells - UCH-2 (AID 1259356).

“And” between values parts separate entries of the source, which are not always exact repeats. Identical values can stand only once. Records with an inconclusive call do not appear. Where a structure was tested more than once in an assay, its records may differ in their call. The source made the active and inactive calls. Unless noted, the call rests on the fitted dose curve; in most records, active means well fitted curve in the direction sought with a large enough effect; inconclusive means small, poorly fitted or top-dose-only effect, or another doubt; inactive means no such curve, though single readings can be large; an effect the other way counts as inactive or inconclusive.

Sequence of Atrial natriuretic peptide receptor 1 (Homo sapiens) (P16066 whole entry, looked up): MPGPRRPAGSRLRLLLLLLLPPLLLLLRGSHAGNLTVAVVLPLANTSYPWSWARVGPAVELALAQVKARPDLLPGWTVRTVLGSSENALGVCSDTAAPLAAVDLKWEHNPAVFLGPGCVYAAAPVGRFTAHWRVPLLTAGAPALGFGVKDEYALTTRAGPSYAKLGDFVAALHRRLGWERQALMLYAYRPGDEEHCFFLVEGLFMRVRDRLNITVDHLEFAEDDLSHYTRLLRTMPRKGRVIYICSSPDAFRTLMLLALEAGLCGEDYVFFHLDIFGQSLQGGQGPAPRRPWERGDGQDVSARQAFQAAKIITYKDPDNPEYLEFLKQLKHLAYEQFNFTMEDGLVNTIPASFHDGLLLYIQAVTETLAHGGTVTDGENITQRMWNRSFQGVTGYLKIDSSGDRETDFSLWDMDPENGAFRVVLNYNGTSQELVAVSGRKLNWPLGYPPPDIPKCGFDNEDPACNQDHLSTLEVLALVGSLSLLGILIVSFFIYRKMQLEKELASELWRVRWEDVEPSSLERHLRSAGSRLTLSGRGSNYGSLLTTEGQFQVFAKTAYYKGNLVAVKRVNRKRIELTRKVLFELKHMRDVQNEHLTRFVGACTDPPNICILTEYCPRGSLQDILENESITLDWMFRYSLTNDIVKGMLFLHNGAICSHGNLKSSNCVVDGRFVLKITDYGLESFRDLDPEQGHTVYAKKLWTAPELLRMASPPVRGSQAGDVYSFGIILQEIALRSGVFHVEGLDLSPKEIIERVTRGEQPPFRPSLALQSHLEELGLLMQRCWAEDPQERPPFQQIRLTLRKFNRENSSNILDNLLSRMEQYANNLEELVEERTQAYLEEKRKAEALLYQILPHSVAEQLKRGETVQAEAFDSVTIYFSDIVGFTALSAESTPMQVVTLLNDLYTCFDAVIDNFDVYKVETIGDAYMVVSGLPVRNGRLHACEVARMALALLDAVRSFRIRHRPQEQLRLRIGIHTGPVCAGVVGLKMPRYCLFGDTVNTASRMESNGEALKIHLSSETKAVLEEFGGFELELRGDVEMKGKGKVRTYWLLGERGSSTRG

As for `COc1ccc(CCN2CCN(CCCc3ccccc3)CC2)cc1OC`, the Potency entry in assay [1], in assay [3], in assay [4] and in assay [5] was “inactive” in each case. The Potency in assay [2] was 13.2 µM (active).
Regarding `COc1ccc(-c2oc3cc(OC)ccc3c2C(=O)c2ccc(C#N)cc2)cc1`, the Potency result in assay [1], in [6], in assay [2], in assay [3], in assay [4] and in [5] was “inactive” in each case.
As for `Cc1c(CN2CCN(C(=O)C(C)C)CC2)sc2c(N3CCOCC3)nc(-c3cnc(N)nc3)nc12`, the Potency in assay [1] was 0.0662 µM (active); in assay [2] it was 0.166 µM (active); in assay [3] it was 0.0833 µM (active).
For `CC(C)C[C@H](NC(=O)[C@@H](O)[C@H](N)Cc1ccccc1)C(=O)O`, the Potency in assay [1] and in assay [3] was 23.5 µM (active) throughout. The Potency entry in assay [6], in assay [2], in assay [9], in [4] and in assay [5] was “inactive” throughout. Further, the result in assay [7], in [8], in [10], in [11] and in [12] was inactive.
For the compound `COc1ccccc1[C@H](c1cccc2ccccc12)[C@@](C)(C#N)C(=O)N1CCC(c2cccc(C(F)(F)F)c2)CC1`, the Potency in [1] is 13.2 µM (active). In addition, the Potency entry in [6], in assay [2] and in [4] was “inactive” throughout.
On to `CC(=O)NC(C)c1ccc(Oc2ccc(OC(C)C)cc2)cc1` (stereo unspecified), for which the Potency result in assay [1], in [6], in assay [2], in assay [3], in [4] and in assay [5] was “inactive” in each case.
For the compound `C[C@H](NC(=O)Cc1cc(F)cc(F)c1)C(=O)N[C@@H]1C(=O)N(C)c2ccccc2-c2ccccc21`, in [1], the Potency was 11.8 µM (active). Also, the Potency entry in assay [2], in assay [3] and in [4] was “inactive” throughout.
Turning to `CS(=O)(=O)c1cccc(CNc2nc(Nc3ccc4c(c3)CCC(=O)N4)ncc2C(F)(F)F)c1`, in [1], the Potency was 11.8 µM (active). Moreover, the Potency entry in [6], in assay [2], in assay [3] and in [4] was “inactive” in each case. Moreover, the IC50 (viability decrease) in assay [13] was 3.72 µM (active). Further, the result in [14] and in assay [11] was inactive.
With `CC(C)OC(=O)C1=CN(C(=O)c2ccc(F)c(F)c2)CC(C)(C)c2c1[nH]c1ccccc21`, the Potency entry in assay [1], in assay [6], in assay [2], in assay [3] and in assay [4] was “inactive” in each case. Besides, in assay [13], the IC50 (viability decrease) result is “inactive”.
`NC(=O)c1ccc(-c2nc(-c3ccc4c(c3)OCO4)c(-c3ccccn3)[nH]2)cc1`: the Potency result in [1], in assay [2], in [15], in [3], in [4] and in assay [5] was “inactive” throughout.
On to `CS(=O)(=O)c1ccc(C(=O)Nc2ccc(Cl)c(-c3ccccn3)c2)c(Cl)c1`, for which the Potency result in [1], in assay [6], in assay [2], in assay [3], in assay [4] and in assay [5] was “inactive” each time.
For the compound `O=C1[C@H](Cc2ccc(O)cc2)N2C(=O)CCN(C(=O)NCc3ccccc3)[C@H]2CN1Cc1cccc2ccccc12`, the Potency in [1] is 1.87 µM (active); in assay [6], 16.6 µM (active); in assay [2], 20.9 µM (active); in assay [4], 9.35 µM (active); in assay [5] it was 11.7 µM (active).
Turning to `Fc1ccc(Cl)cc1-c1nc(Nc2ccncc2)c2nccnc2n1`, in assay [1], the Potency is 1.32 µM (active). Moreover, the Potency entry in assay [6], in assay [2], in assay [3], in [4] and in assay [5] was “inactive” each time. Moreover, in [13], the IC50 (viability decrease) entry is “inactive”.
For the compound `Cn1c(=O)c(F)c(Nc2ccc(I)cc2F)c2c(=O)n(C[C@@H](O)CO)cnc21`, the Potency entry in [1], in assay [3], in assay [4] and in [5] was “inactive” throughout. Besides, the Potency in [2] was 8.33 µM (active).
As to `COc1ccc([C@@H]2CC(=O)c3c(O)cc(O[C@@H]4O[C@H](CO[C@@H]5O[C@@H](C)[C@H](O)[C@@H](O)[C@@H]5O)[C@@H](O)[C@H](O)[C@@H]4O)cc3O2)cc1O`, the Potency entry in [1] is “inactive and 23.5 µM (active)”. In addition, the Potency entry in assay [3], in assay [4] and in assay [5] was “inactive” in each case.
With `O=C(OCC#CCSc1nnc(-c2ccc3ccccc3c2)o1)c1cc2ccccc2s1`, the Potency result in assay [6] and in [2] was “inactive” throughout.
Turning to `CC[C@H](Nc1ncnc2nc[nH]c12)c1nc2cccc(F)c2c(=O)n1-c1ccccc1`, the Potency in [1] is 2.96 µM (active). Further, in [13], the IC50 (viability decrease) is 20.9 µM (active). In addition, in assay [3], the activity change, negative = cytotoxicity was 3.11% [at 9.29 µM] (inactive). Also, the Potency entry in assay [4] was “inactive”.
For `Nc1nccc(-c2ccc3noc(-c4ccc(Cl)cc4)c3c2)n1`, the Potency in assay [1] was 23.5 µM (active). Further, the Potency entry in assay [2], in assay [3], in assay [4] and in assay [5] was “inactive” throughout.
Regarding `C[C@@H]1C[C@H]2[C@@H]3CCC4=CC(=O)C=C[C@]4(C)C3(F)[C@@H](O)C[C@]2(C)[C@@]1(O)C(=O)CO` (stereo partly specified), the Potency entry in assay [16], in assay [6] and in [2] was “inactive” throughout.
`Nc1nc2ccc(OC(F)(F)F)cc2s1`: the Potency result in [17], in assay [9], in assay [4] and in assay [5] was “inactive” throughout. Also, the call in assay [18], in [7], in assay [8], in assay [10], in [11] and in [12] was inactive.
For `COCCNCCCn1c(C(=O)CF)c(-c2ccc(C)cc2)c2c(N)ncnc21`, the Potency entry in assay [16], in assay [6], in [3] and in [4] was “inactive” each time. Further, the IC50 (viability decrease) in assay [13] was 18.7 µM (active).
On to `Cc1oncc1C(=O)Nc1ccc(C(F)(F)F)cc1`, for which the Potency result in [17], in assay [16] and in [9] was “inactive” throughout. For the same compound, the outcome in [18], in assay [7], in assay [8], in assay [10], in [11] and in [12] was inactive. For the same compound, in assay [4], the Potency result was “inactive and 11.8 µM (active)”.
